# An excerpt weighted towards active compounds, which were near 2.5% of everything screened.
# FLuc inh: firefly luciferase inhibition | Potency, µM (titrated, usually from 57.1 µM), hits mostly inhibitors | purified firefly luciferase, luminescence, 8 min | P08659 | actives 2.2% (n = 72,000); further: nearly all actives have a fitted effect of over 40% in size
#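 Firefly luciferase (PKLight detection mix) with 10 uM ATP in pH 7.2 imidazole buffer (KCl, MgCl2, Tween 20, BSA). Compounds tested across a concentration series (qHTS). Luminescence read after 8 min at ambient temperature.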
# IkB signaling: inhibitors of IkB signaling in ABC-DLBCL cells; Potency, µM (doses to about 57.1 µM); actives 0.04% (n = 110,000); ABC-DLBCL IkBa-CBG/CBR dual luciferase ratio, 4 h; response scale: scaled: untreated 0%, proteasome inhibitor 100%; AID 445; active means well fitted curve in the direction sought with a large enough effect in the signal ratio, not every such curve was filed as active; inconclusive means small, poorly fitted or top-dose-only effect, or a change in a side signal; the % refers to the signal ratio;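 further: the direction sought is a rising ratio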
#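 In this assay, an IκBα–CBG68 fusion accumulates when IKK-driven degradation is blocked; native CBR normalizes for cell number. OCI-Ly3 cells were treated 4 h with compound and doxycycline, then green and red light read after Chroma-Glo addition.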
# p53ts 39C kill: kills p53ts cells at the nonpermissive temperature; actives 1.5% (n = 130,000); Potency, µM (top dose mostly 46.1 µM), hits mostly cytotoxic; AID 902; H1299-p53A138V viability at 39C, ATP luminescence, 24 h; further: nearly all actives have a fitted effect of over 55% in size
# p53ts 32C kill: kills p53ts cells at the permissive temperature; H1299-p53A138V at 32C, ATP luminescence viability, 24 h; Potency, µM (doses to about 46.1 µM), actives largely listed as cytotoxic; actives 0.93% (n = 130,000); further: nearly all actives have a fitted effect of over 55% in size
#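 Cells: H1299 p53ts (A138V), 600/well, pre-incubated 16–30 h at 37C. Cpd up to 46 uM, 24 h, 32C. Readout: ATPlite luminescence, 20 min RT. Normalization: DMSO vs tamoxifen 100 uM. AC50 by Hill equation.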
# Casp1 inh: caspase-1 (human) inhibition, allosteric or competitive; Caspase-1 enzyme, Ac-WEHD-AFC fluorogenic rate; Potency, µM (titrated, usually from 57.5 µM), usual class: inhibitors; actives 0.03% (n = 75,000)
# Casp7 inh: caspase-7 (human) inhibition, allosteric or competitive. recombinant caspase-7, Ac-DEVD-AFC fluorescence rate. Potency, µM (series often up to 57.5 µM), hits mostly inhibitors. actives 0.02% (n = 75,000); active means well fitted inhibition curve with a large enough effect in the main read-out, with a control signal flat, not every such curve was filed as active; inconclusive means small, poorly fitted or top-dose-only effect, or a change in a side signal
# Hits are given with their value; – = inactive; ? = inconclusive; · = no result shown; [ ] = dose if it differs, or a comment. Unless noted, the call rests on the fitted dose curve; in most records, active means well fitted curve in the direction sought with a large enough effect; inconclusive means small, poorly fitted or top-dose-only effect, or another doubt; inactive means no such curve, though single readings can be large; an effect the other way counts as inactive or inconclusive.
SMILES,FLuc inh,IkB signaling,p53ts 39C kill,p53ts 32C kill,Casp1 inh,Casp7 inh
Cc1ccc(NC(=O)CSc2c3c(nc4ccccc24)CCCC3)cc1F,·,?,15.8µM,?,·,·
O=C(Cn1c(=O)n(Cc2ccccc2)c(=O)c2sc3ccccc3c21)Nc1ccc(F)cc1,·,?,10µM,?,·,·
CCCCOC(=O)Nc1ccc(C(=O)OCCC)cc1,–,–,–,–,–,–
CCOc1ccc2[nH]c(=O)c(CN(Cc3nnnn3Cc3ccco3)C3CCCCC3)cc2c1,–,?,–,–,?,–
Cc1c(C(=O)NCc2ccoc2)oc2ccc3c(c12)C(=O)CC(C)(C)O3,·,·,?,?,–,–
O=C(CSc1c2c(nc3ccc(Cl)cc13)CCCC2)N1CCN(C(=O)c2ccco2)CC1,–,?,6.31µM,?,–,–
CCc1ccc(NC(=O)Cn2c(=O)n(-c3ccccc3)c(=O)c3ccc(C(=O)NCc4ccc5c(c4)OCO5)cc32)cc1,·,–,16µM,–,·,·
Cc1cccc(N2CCN(C(=O)Cn3sc4nc(C)cc(C)c4c3=O)CC2C)c1 (configuration not stated),?,?,–,–,–,–
O=C1CC(c2cccc(F)c2)c2c(n3ncnc3[nH]c2=O)N1 (configuration not stated),·,–,–,–,·,·
COc1ccc2c(c1)CCc1c(C(=O)Nc3c(C)nn(Cc4ccccc4)c3C)noc1-2,·,?,–,–,·,·
O=C(COc1ccc(Cl)cc1Cl)NC(=O)N1CCCCC1,–,–,?,13µM,–,–
COc1ccc(C(=O)Nc2nc3ccccc3[nH]2)cc1OC,25µM,?,?,?,–,–
c1ccc(-c2noc(-c3cccc4ccccc34)n2)nc1,7.9µM,?,?,?,–,–
CC(C)CNC(=O)NC1C(NC(=O)NCC(C)C)N(C)C(=O)N1C (configuration not stated),5µM,?,6.3µM,5µM,–,–
CCOC(=O)c1sc(-c2ccc(OC)cc2)cc1N,13µM,–,?,–,–,–
CCOc1ccc(CNC(=O)c2ccc(NC(=O)c3nsc4ccccc34)cc2)cc1,·,?,–,–,·,·
Cc1ccccc1Nc1nn2c(=O)c3ccc(C(=O)NCC(C)c4ccccc4)cc3nc2s1 (configuration not stated),·,?,–,–,·,·
Cn1ccc(O)c(C#N)c1=O,–[11.4 µM],–[11.4 µM],–,–,–,–
COc1ccccc1N1CCN(CC(O)COc2ccc(C)cc2C(C)(C)C)CC1 (configuration not stated),·,?,25µM,–,·,·
COc1ccc(-c2cc(C(F)(F)F)nc(SCCC(=O)Nc3cc(C)ccc3O)n2)cc1,·,?,10µM,–,·,·
CCCn1nc(C(=O)OCC(=O)Nc2ncc(Cl)c(C)c2Cl)c2ccccc2c1=O,·,·,–,–,·,·
CCCC(=O)Nc1cc2nn(-c3ccc(OC)cc3)nc2cc1C,·,–,–,–,·,·
C=CCn1c(-c2cccs2)nc2nc3ccccc3nc21,20µM,–,?,?,·,?
COc1cccc(/C=C/C(=O)OCC(=O)N2c3ccccc3NC(=O)C2(C)C)c1,·,·,–,·,·,·
COc1ccc(C(=O)Nc2ccc(NC(=O)c3cccs3)cc2)cc1[N+](=O)[O-],·,·,–,·,·,·
SMILES,FLuc inh,IkB signaling,p53ts 39C kill,p53ts 32C kill,Casp1 inh,Casp7 inh
CCOc1ccc(-c2cc(C(=O)NCCc3ccc(C)cc3)c3ccccc3n2)cc1,·,–,16µM,–,·,·
O=C(COc1ccccc1Cl)Nc1ccc(Cl)cn1,16µM,–,16µM,13µM,–,–
Clc1cccc(-c2nc(-c3ccccn3)no2)c1,2.5µM,?,3.2µM,5µM,–,–
CCC(C)NC(=O)NC1C(NC(=O)NC(C)CC)N(C)C(=O)N1C (configuration not stated),·,·,–,–,–,–
COc1ccc(-c2cc(C(=O)NCCN3CCOCC3)c3ccccc3n2)cc1,?,–,–,–,–,–
Cc1cc(C(=O)Nc2cccnc2)on1,–,–,–,–,–,–
COC(=O)[C@@H]1C[C@@H]2CC[C@@H](O)C[C@@H]2N1Cc1ccc(N2CCOCC2)cc1,·,·,–,–,–,–
O=C(COc1ccc(Cl)cc1Cl)NC1CCSC1=O (configuration not stated),25µM,–,?,–,–,–
O=C(O)C1CC(c2ccccc2F)=NO1 (configuration not stated),–,–,–,–,–,–
O=C(CS(=O)(=O)c1ccc(Cl)cc1)Nc1nc2ccc(Br)cc2s1,·,–,–,–,·,·
O=C(Nc1cccnc1)Nc1ccc2c(c1)OCO2,16µM,–,?,?,–,–
Cn1c(=O)c2c(nc(CN3CCN(c4ccccc4)CC3)n2Cc2ccccc2Cl)n(C)c1=O,–,–,–,–,–,–
COc1ccc(NC(=O)Cn2c(=O)n(Cc3ccccc3)c(=O)c3sc4ccccc4c32)cc1,·,–,–,–,·,·
CC(C)C(=O)Nc1cccc(C(=O)Nc2nnc(C(C)C)s2)c1,·,·,–,–,·,·
O=C(Nc1ccc(N2CCOCC2)c(Cl)c1)c1ccco1,13µM,–,16µM,13µM,–,–
CCOc1ccc(CCNC(=O)c2cnc3c(-c4ccc(F)cc4)c(C)nn3c2C)cc1,·,–,–,–,·,·
Clc1ccc(-n2nnnc2-c2ccccc2)cc1,–,–,–,–,–,–
O=C(/C=C/Nc1cccc(O)c1)c1ccccc1,2µM,?,7.9µM,4µM,?,–
COc1ccc2c(c1)c1nnc(SCC(=O)N3C(C)CCCC3C)nc1n2C (configuration not stated),–,–,–,–,–,–
Nc1ccccc1C(=O)Nc1cccc(C(=O)O)c1,25.1µM,?,–,–,–,–
Cc1ccc(C(=O)/C=C/Nc2cccc(O)c2)cc1,2.5µM,·,·,·,·,·
CCCCc1ccc(NC(=O)c2ccc3c(c2)CCN3S(=O)(=O)CC)cc1,·,–,–,–,·,·
c1cn(CCCNc2ncnc3nc[nH]c23)cn1,2.5µM,?,–,?,–,–
COc1cccc2[nH]c3c(N4CCCC(C)C4)ncnc3c12 (configuration not stated),12.6µM,–,?,–,–,–
CC(C)Cn1nc(NC(=O)c2cccc(Cl)c2)c2cc3ccccc3nc21,·,?,13µM,–,·,·
Cc1oc(-c2ccc(Cl)cc2)nc1Cn1c(=O)cc(C)c2c(C)nn(-c3ccccc3)c21,·,?,–,–,·,·
CCn1cnc2cc(NCc3nc4ccccc4n3C)ccc21,13µM,–,?,16µM,–,–

# Assay outcomes deposited in PubChem BioAssay by National Center for Advancing Translational Sciences (NCATS).
